# Data published in PubChem BioAssay (NCI).
# This is part of a sample that, as a whole, favours compounds with a hit. Of some 83,000 tested, about 20% had one in any assay.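 Activity criterion: percent growth below 10, measured after cells in 96-well plates were exposed to a single compound concentration for 48 hours.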 A number with no mark means an inactive call.
# System: SK-MEL-28 melanoma
# Assay: NCI-60 one-dose screen, 48 h (100 = growth as untreated, 0 = no growth, -100 = all killed)
# Conditions: 10 µM
row,SMILES,growth
1,CC(C)C(C#N)(C(C)C)C(C)C,109%
2,CCCCOC(OCCCC)c1ccccc1,107%
3,CCOc1ccccc1/C=N/Nc1nc2ccccc2o1,100%
4,COC(=O)/C=C/C(=O)NC(N)=O,97.8%
5,CN(C)c1ccc(C(c2ccc(O)cc2)c2ccc(N(C)C)cc2)cc1,101%
6,Nc1ccc(N)c([N+](=O)[O-])c1,115%
7,CC(C)C1CCCCC1O (configuration not stated),116%
